# Screens as filed in PubChem BioAssay.
# Shown are actives, neighbours in structure and some others; about 8% of the full set was active somewhere.
# HT1080 IDH1KD tx = HT-1080 IDH1 knockdown cell toxicity (counter line); HT-1080 IDH1 knockdown viability, ATP luminescence, 48 h; Potency, µM (titrated, usually from 46.1 µM), for inactives: at the top dose activity, negative = toxicity, actives largely listed as cytotoxic; actives 2% (n = 360,000); AID 686971;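 also: 0% = DMSO wells and -100% = cell-free medium wells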
#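 After a 2 h attachment period, IDH1KD HT-1080 cells took pin-transferred compound for 48 h at 37 °C; ATP-based luminescence after 10 min room-temperature reagent incubation reported viability.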
# SW480 rerep = induces DNA re-replication in SW480 colon adenocarcinoma cells. actives 1.8% (n = 340,000). SW480 DNA re-replication, Hoechst DNA content imaging, 48 h. Potency, µM (highest dose often 46.1 µM), without a hit: top-dose re-replication activation, most hits filed as activators; also: % of control where 0% means no effect; nearly all actives have a fitted effect of over 55% in size
#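 Readout is total intensity of Hoechst-stained nuclei, excited at 405 nm and collected at 500-530 nm. Compound treatment lasted 48 hr at 37 C in 5% CO2 before staining.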
# KB-3-1 cytotox = kills parental KB-3-1 adenocarcinoma cells; KB-3-1 viability, CellTiter-Glo ATP luminescence, 72 h; Potency, µM (top dose mostly 46.1 µM), most hits filed as cytotoxic; actives 1.4% (n = 400,000); also: % is scaled to controls: 0 for no effect and ±100 for the full control effect; nearly all actives have a fitted effect of over 60% in size
#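 Parental KB-3-1 adenocarcinoma cells in phenol-red-free DMEM with 10% FBS were pin-treated with compounds at several concentrations, incubated 72 h at 37 °C, and viability read by CellTiter-Glo luminescence; concentration-effect curves were fitted after normalization.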
# HT1080NT lethal = kills 2HG-producing HT-1080-NT fibrosarcoma cells | HT-1080-NT fibrosarcoma viability, CellTiter-Glo ATP luminescence, 48 h | actives 1.6% (n = 360,000) | AID 686970 | Potency, µM (top dose mostly 46.1 µM), for inactives: top-dose activity, negative = less viability, actives largely listed as cytotoxic;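 also: NT is the 2HG producing partner of a matched IDH1 knockdown line; 0% = DMSO-treated cells and -100% = media-only wells without cells; nearly all actives have a fitted effect of over 55% in size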
#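 Fibrosarcoma NT cells, 750 per well in 5% FBS RPMI, were exposed to compound for 48 hours. Viability: CellTiter-Glo luminescence.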
# MCF10A rereplic = DNA re-replication induction in MCF 10a cells | MCF 10A DNA re-replication, Hoechst nuclear intensity, 48 h | actives 2.9% (n = 350,000) | Potency, µM (top dose mostly 46.1 µM), for inactives: top-dose activity, positive = re-replication, most hits filed as activators; also: % of control where 0% means no effect; nearly all actives have a fitted effect of over 50% in size
# KB-V1 cytotox = kills drug-selected multidrug resistant KB-V1 cells; KB-V1 MDR cells viability, CellTiter-Glo, 72 h; actives 3.4% (n = 400,000); Potency, µM (titrated, usually from 46.1 µM), most hits filed as cytotoxic; also: % is scaled to controls: 0 for no effect and ±100 for the full control effect; nearly all actives have a fitted effect of over 60% in size
#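 Cells of the MDR subline KB-V1 are plated, dosed with compound at multiple concentrations, and incubated 72 h at 37 degrees C; CellTiter-Glo is then added and luminescence read after 10 min.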
# Starred values were filed as active, the others as inactive; i = inactive; ? = inconclusive; . = not tested or not shown; [ ] = dose if it differs, or a comment. Calls follow the shape of the dose curve; as a rule, active = well fitted curve in the direction sought with a large enough effect; inconclusive = small, poorly fitted or top-dose-only effect, or another doubt; inactive = no such curve, though single readings can be large; an effect the other way counts as inactive or inconclusive. Potency is read from the fitted curve at half-maximal effect.
SMILES,HT1080 IDH1KD tx,SW480 rerep,KB-3-1 cytotox,HT1080NT lethal,MCF10A rereplic,KB-V1 cytotox
COC(=O)/C(=N/Nc1ccccc1Cl)Sc1nnc(C(O)c2ccccc2)n1-c1ccccc1 (centres undefined),19.3%,-8.6%,i,21.1%,-2.2%,i
COc1cccc2cc(C(=O)OC(C)C(=O)c3ccc(C)cc3)c(=O)oc12 (centres undefined),11.5%,-0.4%,i,19.2%,4.4%,i
CC1CCN(CC(=O)Nc2nc(-c3ccccc3)cs2)CC1,4.9%,-2.0%,i,-2.5%,?,i
CCc1ccc(-n2c(=O)c3c4c(sc3n(CC(=O)c3ccc(Cl)cc3)c2=O)CCC4)cc1,.,.,i,.,.,i
Oc1cccc2ccc(/C=C/c3c(F)cccc3Cl)nc12,?,18.4µM*,?,-11.4%,27.4%,i
O=C(NCCCn1ccnc1)C(=O)NCC1OCCCN1S(=O)(=O)c1ccc(Cl)cc1 (centres undefined),12.6%,-1.0%,i,6.0%,0.6%,i
COc1ccc(-c2cn(-c3ccc(C)c(C)c3)c(=S)[nH]2)cc1OC,-1.4%,-0.4%,i,-3.6%,8.6%,i
O=C(CSc1ncccc1-c1nc2ccccc2[nH]1)N1CCCCC1,4.5%,-1.8%,i,3.8%,2.4%,5.17µM*
COc1c(O)ccc2cnn(-c3ccccc3C)c(=O)c12,-0.7%,-14.3%,i,0.4%,2.1%,i
CCCCc1nc2n[nH]c(N)c2c2c1CCCC2,-10.9%,0.8%,4.11µM*,-19.1%,?,0.517µM*
O=c1[nH]c2ccccc2nc1/C=C/c1ccc(F)cc1,-12.3%,?,i,-9.7%,6.51µM*,i
Cc1ccc(C)c(OCCC(=O)OCC(=O)NCCNC(=O)COC(=O)CCOc2cc(C)ccc2C)c1,-5.9%,-1.7%,i,-5.3%,-4.7%,i
COc1ccccc1N1CCN(CCCCOc2cccc3ccccc23)CC1,16.4µM*,4.5%,i,?,?,i
COc1ccc(/C=N/Nc2nc(Nc3ccccc3)nc(N3CCCCC3)n2)c(OC)c1,0.0%,2.3%,?,-0.4%,-6.9%,i
CC(C)(C)c1ccc(/C=N/Nc2nncn2N)cc1,?,25.7%,i,-19.7%,11.6µM*,i
Cc1cccc(OCCOC(=O)c2c(-c3ccccc3)noc2C)c1,?,8.2µM*,?,?,18.4µM*,?
CCOC(=O)c1[nH]c(C)c(C(=O)N2CCN(c3cccc(Cl)c3)CC2)c1C,?,-2.8%,i,-0.1%,5.5%,13µM*
Cc1cccc(NC(=O)CSc2nc3ccccc3nc2N2CCCCC2)c1,-26.1%,27.6%,?,-19.7%,?,?
CCCCNC(=O)c1ccc(CS(=O)(=O)c2ccc(C)cc2)o1,-0.5%,-2.6%,i,5.4%,-10.6%,i
C1CCN=C(Nc2nc3c(s2)CCCC3)CC1,3.5%,-3.3%,i,1.0%,-6.5%,i
COc1ccc2cc(CN(Cc3cccnc3)S(=O)(=O)c3ccccc3)c(=O)[nH]c2c1,-2.4%,7.4%,?,-7.2%,11.2%,16.4µM*
CN(C)c1nc(-c2cn(CCC#N)c3ccccc23)cs1,25.9µM*,0.8%,i,?,20.2%,i
CCN(CC)C(=O)CSc1nnc(-c2ccccc2)c(-c2ccccc2)n1,17.5%,-6.9%,i,11.3%,?,3.26µM*
COC(=O)c1ccc2nc(-c3ccco3)c(Cc3ccc(OC)cc3C)n2c1,16.4µM*,.,i,?,.,i
O=C(NCC(c1ccco1)N1CCN(c2ccccc2)CC1)C(=O)NC1CC1 (centres undefined),2.6%,-7.1%,?,3.7%,-2.8%,?
SMILES,HT1080 IDH1KD tx,SW480 rerep,KB-3-1 cytotox,HT1080NT lethal,MCF10A rereplic,KB-V1 cytotox
CCOCCCNC(=S)NCCCNc1nc2c(C)c(C)ccc2cc1C#N,?,20.6µM*,i,?,18.4µM*,?
COc1cccc(N2C(=O)C(CC(=O)Nc3ccc(F)cc3)N(C3CCCCC3)C2=O)c1 (centres undefined),2.9%[9.24 µM],-6.7%,i,-5.7%,2.6%,?
c1ccc2nc(-c3nc4ccccc4[nH]3)ccc2c1,13µM*,0.6%[9.22 µM],?,25.9µM*,5.7%,?
COc1ccc(S(=O)(=O)N(CC(=O)O)c2ccc(C)cc2)cc1,7.4%,-7.2%,i,1.9%,-3.0%,i
C#CCNC(=O)C1=C[C@@H](C)C[C@@H](OCc2ccc(CO)cc2)O1,8.5%,-9.6%,i,2.8%,13.2%,i
O=C(Nc1cccc2cccnc12)c1ccc(Cl)cc1Cl,0.0%,3.4%,i,-2.3%,-1.0%,i
O=C(NCc1cccc(Cl)c1)c1cccc(OC2CCN(C(=O)C3CC3)CC2)c1,-11.8%,-5.6%,23.1µM*,?,?,?
COc1ccccc1-c1nc(C#N)c(N2CCCCCC2)o1,2.9%,-13.6%,i,0.3%,?,?
COc1ncnc2c1sc1nc(-c3ccccc3)c3c(c12)CCCC3,4.7%,-21.0%,i,10.9%,-1.3%,?
O=[N+]([O-])c1cc2c(c([N+](=O)[O-])c1)Nc1ccccc1O2,-3.5%,.,23.1µM*,?,.,13µM*
CC(=O)c1c(C)nc(-c2ccc(OCC(=O)Nc3cccc(C)c3C)cc2)n1O,-0.6%,9.8%,i,-0.4%,6.1%,i
COC(=O)c1ccccc1NC(=O)CC(NCc1ccccc1)C(=O)O (centres undefined),-13.2%,20.6µM*,i,1.1%,-0.2%,i
CCn1nc([N+](=O)[O-])c(C(C#N)c2nc3cc(C(F)(F)F)ccc3s2)c(Cl)c1=O (centres undefined),0.316µM*,4.61µM*,14.6µM*,0.631µM*,29.4%,?
Cc1ccc(C#CC[N+]2(CC#Cc3ccc(C)cc3)CCCCC2)cc1,14.6µM*,-1.7%,?,20.6µM*,-4.9%,i
CCOc1ccc(NC(=O)CN(C)C(=O)CN2C(=O)c3ccc([N+](=O)[O-])cc3C2=O)cc1OCC,1.7%,-5.7%,i,4.0%,0.5%,i
Cc1ccc(C(=O)Nc2ccc(Cl)cc2C)c(Cl)c1,-1.9%,3.4%,i,19.7%,11.1%,16.4µM*
CNc1cncc(-c2ccccc2NC(C)=O)n1,-1.5%,.,i,0.3%,.,i
COc1cccc(C(=O)Nc2ccc(NC(=O)C3CC=CCC3C(=O)O)cc2)c1 (centres undefined),2.1%,-6.7%,i,-10.6%,-4.6%,i
CCN(CC)C(=O)c1sc(NC(=O)c2cccnc2)c(C(=O)OC)c1C,6.9%,-5.2%,i,4.8%,-2.4%,i
Cc1cc(C(=O)CSc2ncnc3ccccc23)c(C)n1C1CC1,-0.3%,-7.0%,i,0.0%,2.1%,i
